FBPA Giardia inh – inhibitors of Giardia lamblia fructose-1,6-bisphosphate aldolase. purified Giardia FBPA. AID 2451. A8B2U2. 290,000 compounds, 0.71% hits. Potency, µM (titrated, usually from 59.6 µM), without a hit: at the highest dose activity, negative = inhibition, actives largely listed as inhibitors; note: potency is the fitted concentration of half-maximal effect; nearly all actives have a fitted effect of over 55% in size
Target sequence (A8B2U2 whole entry, looked up): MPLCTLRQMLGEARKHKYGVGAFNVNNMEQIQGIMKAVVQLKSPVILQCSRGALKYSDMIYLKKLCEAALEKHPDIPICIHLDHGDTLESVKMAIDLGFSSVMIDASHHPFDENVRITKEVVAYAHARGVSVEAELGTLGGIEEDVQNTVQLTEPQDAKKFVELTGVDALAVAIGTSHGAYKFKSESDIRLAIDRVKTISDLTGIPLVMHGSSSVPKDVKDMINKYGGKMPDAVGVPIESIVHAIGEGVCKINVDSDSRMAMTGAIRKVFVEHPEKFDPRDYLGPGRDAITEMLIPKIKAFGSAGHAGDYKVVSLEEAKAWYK
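Giardia FBPA (40 nM reagent) was preincubated 10 min at RT with compound (up to 57.5 uM final), then substrate plus GAPDH/TPI/NAD/arsenate coupling system with diaphorase/resazurin was added; resorufin fluorescence (525/598 nm) was read after 20 min.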
TbPYK inhibitor – T. brucei pyruvate kinase inhibition; TbPYK enzyme, Kinase-Glo Plus ATP luminescence, 45 min; Potency, µM (highest dose often 76.8 µM), for inactives: top-dose activity, negative = inhibition, usual class: inhibitors; 410,000 compounds, 0.12% hits; note: potency is the fitted concentration of half-maximal effect; nearly all actives have a fitted effect of over 50% in size
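Luminescent Kinase-Glo Plus end-point after 45 min room-temperature reaction of T. brucei pyruvate kinase started with 130 uM ADP (final). Buffer TEA 50 mM pH 7.2 with KCl, MgCl2, BSA, Tween-20; titration-based qHTS with fitted concentration-effect curves.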
RE007 growth inh – less growth of the S. pombe RE007 Vpr strain; S. pombe RE007 Vpr strain, BacTiter-Glo ATP luminescence, 24 h; Potency, µM (top dose mostly 92.2 µM), for the others: top-dose activity change, negative = less growth, actives largely listed as inhibitors; 360,000 compounds, 0.21% hits; AID 651644; active = well fitted falling curve with a large enough effect; inconclusive = small, poorly fitted or top-dose-only effect; inactive = no such curve, though single readings can be large or run the other way; note: potency is the fitted concentration of half-maximal effect; nearly all actives have a fitted effect of over 50% in size
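Fission yeast RE007 carrying one integrated HIV-1 vpr copy, seeded at OD 0.01 in PMG+AL medium with 23 nL pinned compound. Grown 24 h at 30 degrees; viability read by BacTiter-Glo luminescence after 5 min.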
FMDV inh – foot and mouth disease virus antiviral activity; FMDV antiviral cell-based qHTS; Potency, µM (top dose mostly 57.9 µM), inactives show at the highest dose activity change, negative = inhibition, actives largely listed as inhibitors; 410,000 compounds, 1.2% hits; calls by dose curve; tested in HEK293T cells; note: read-out not given here; potency is the fitted concentration of half-maximal effect; nearly all actives have a fitted effect of over 45% in size
HCMV inh – inhibitors of human cytomegalovirus; HFF cells, HCMV-luciferase reporter, 72 h; active compounds read low; activity change, negative = inhibition, % at 57.5 µM; 410,000 compounds, 4.5% hits; AID 1259415; in the data active = activity change below about -60%; inconclusive = no clear call, values can overlap the other calls; inactive = above about -39%
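Steps: HFFs plated, 16 h 37C; compounds added; HCMV-luciferase added to MOI 1 PFU/cell; 72 h 37C; OneGlo reagent, 5 min room temperature; luminescence read, normalized to controls.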
Sm TGR inh – inhibitors of Schistosoma mansoni thioredoxin glutathione reductase. 360,000 compounds, 3% hits. Q962Y6. purified TGR, DTNB reduction, TNB absorbance 405 nm. AID 485364. Potency, µM (highest dose often 114 µM), for inactives: at the highest dose activity change, negative = inhibition, usual class: inhibitors; note: potency is the fitted concentration of half-maximal effect; nearly all actives have a fitted effect of over 60% in size
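First, TGR (20 nM dispensed) and NADPH were mixed with compound. Second, a 15 min room-temperature incubation followed. Third, further NADPH and then DTNB were added to start the reaction. Finally, TNB absorbance was monitored kinetically.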
* marks the source's active call; other numbers are inactive results; ? = inconclusive; · = no result shown; [ ] = another dose, or the depositor's remark. Only some compounds are listed: those with a hit (about 7.7% of all), similar ones and a draw of the others. Unless noted, calls come from the whole dose curve; as a rule, active = well fitted curve in the direction sought with a large enough effect; inconclusive = small, poorly fitted or top-dose-only effect, or another doubt; inactive = no such curve, though single readings can be large; an effect the other way counts as inactive or inconclusive. % is set by controls: 0 for no effect and ±100 for the full control effect.

SMILES	FBPA Giardia inh	TbPYK inhibitor	RE007 growth inh	FMDV inh	HCMV inh	Sm TGR inh
CCOC(=O)[C@]12Cc3cc(OC)ccc3[C@H]1N(C)C(=O)c1cc(OC)ccc12	·	-5%	9%	11µM*	-106*	·
COc1ccc(CN(C(=O)CSc2nnc(-c3ccccc3C)o2)c2ccc(F)cc2)cc1	0%	0%	16%	?	-75*	?
CCc1ccccc1NC(=O)CN(C)C(=O)Cn1cnc2ccc(Cl)cc2c1=O	·	3%	2%	-26%	0	-3%
COc1cc(/C=C/C(=O)c2ccc(NS(=O)(=O)c3ccc(C)cc3)cc2)cc(OC)c1O	-13%	-5%	0%	-18%	-101*	-18%
C=C1C(=O)OC2C1CCC(C)C1(O)C=CC(=O)C21C (stereo not given)	·	0%	-7%	40µM*	-108*	·
COc1ccc(C2C(=O)N(C3CCCCCC3)CC(=O)N2Cc2ccc(C)cc2)cc1OC (stereo not given)	·	2%	·	-18%	-26	7%
O=C(c1ccco1)N1CCn2cccc2C1c1ccccc1 (stereo not given)	-17%	-3%	-5%	9%	9	35µM*
O=C(c1ccccn1)N(CCO)C(c1ccccc1)c1nc2ccccc2[nH]1 (stereo not given)	·	·	·	·	23	·
C[C@@H]1NC(=O)/C(=C\c2ccccc2Cl)NC1=O	-1%	1%	1%	-9%	?	-1%
Cc1ccc(NC(=O)CCl)c(C)c1	0%	4%	-4%	?	-24	25µM*
COC(=O)c1cc(S(=O)(=O)C(C)C)c(S(C)=O)s1 (stereo not given)	4%	3%	-1%	-18%	-66*	35µM*
Cc1sc2ncnc(N3CCN(S(=O)(=O)c4ccc(Br)cc4)CC3)c2c1C	·	-4%	-5%	?	1	·
CCOC(=O)COc1nc(-c2ccco2)cc(-c2ccco2)c1C#N	-1%	-9%	-11%	-17%	-18	32µM*
O=C(CCC1CCCN(C(=O)c2ccc3[nH]ccc3c2)C1)N1CCN(c2ccccn2)CC1 (stereo not given)	1%	-1%	-10%	?	-83*	0%
COc1ccc(C(c2c(O)nc(SC)n(C)c2=O)c2c(O)nc(SC)n(C)c2=O)cc1O	-11%	-13%	-10%	-5%	-32	13µM*
Nc1c(/C=C2/C=CC(=O)C(O)=C2)c(=O)nc2sc(CC(=O)N3CCCCC3)nn12	?	0%	8%	-7%	0	-3%
Cc1cc2oc(=O)cc(Cn3ncc(Cl)c(Cl)c3=O)c2cc1Cl	3%	-3%	?	?	·	3.5µM*
O=C(NC(=S)Nc1ccc(N2CCOCC2)cc1)c1ccccc1	-17%	3%	3%	22%	12	16µM*
Cc1ccc(C)c(-n2nnnc2SCC(=O)c2ccc3c(c2)NC(=O)CO3)c1	8%	-5%	2%	?	-84*	-5%
CC(C)(C)C1CCc2nc(NC(=O)COc3ccc(F)cc3)sc2C1 (stereo not given)	·	-8%	·	-22%	-14	7%
O=C(NC1=NCCS1)c1cc(-c2cccs2)nc2ccccc12	2%	-1%	-11%	-16%	-36	-5%
O=C(NNC(=S)Nc1ccccc1)c1ccncc1	·	-4%	0%	36%	-7	13%
CCOc1ccc(C(=O)/C=C/c2ccc(OC)c(OC)c2)cc1	-12%	2%	?	?	102	·
O=C(/C=C/c1ccccc1[N+](=O)[O-])N1CCCCC1	-11%	-14%	-5%	-14%	31	-7%
CC(=O)c1ccc(S(=O)(=O)Nc2ccc(-c3ccc(N4CCCCC4)nn3)cc2)cc1	·	-12%	·	51%	43	-6%
O=C(Nc1cc2c3c(c1)C1CCCC1CN3CC1CCCC21)c1ccccc1 (stereo not given)	-13%	-1%	-5%	-28%	-69*	-10%
O=C(NN=Cc1ccccc1O)C(=O)Nc1ccc(F)cc1	·	·	·	·	-6	·
CS(=O)(=O)N(CC(=O)NCc1ccco1)c1ccccc1Cl	0%	0%	0%	-11%	17	40µM*
